Our source for the FP activity change values is PubChem BioAssay AID1766 (National Center for Advancing Translational Sciences (NCATS), 2009).

Each structure is given as a SMILES string. The campaign covered roughly 290,000 compounds. Fewer than 10 were called active. Another 3% or so got no clear call; they are omitted. The call rests on the fitted dose curve; in most records, active means well fitted curve in the direction sought with a large enough effect in the polarisation (not every such curve was filed as active); inconclusive means small, poorly fitted or top-dose-only effect, or effect the other way, or a change in a side signal; inactive means no such curve, though single readings can be large or run the other way; the % refers to the polarisation. Not all results are given here.

This assay in a line: qHTS Assay for Inhibitors Targeting the Menin-MLL Interaction in MLL Related Leukemias: Competition With Fluorescein Labeled MLL-derived Peptide. Further: % of control where 0% means no effect. The note with it: Fluorescence polarization, fluorescein-MLL peptide displacement from menin; series mostly up to 61.4 µM. An excerpt:
qHTS Assay for Inhibitors Targeting the Menin-MLL Interaction in MLL Related Leukemias NIH Chemical Genomics Center [NCGC] NIH Molecular Libraries Probe Centers Network [MLPCN] MLPCN Grant: MH084875-01A1 Assay Submitter (PI): Jolanta Grembecka, Tomasz Cierpicki, University of Virginia Translocations of the MLL (Mixed Lineage Leukemia) gene are frequently found in human leukemias affecting both children and adults. Fusion of MLL to one of more than 60 genes results in generation of oncogenic proteins upregulating Hox genes, which are vital to blood cell development. Patients harboring fusion of the MLL gene suffer from aggressive leukemias and respond poorly to available therapies. All of the oncogenic fusion proteins have a preserved N-terminal fragment of MLL that has been identified to interact with menin. It has been recently discovered that association with menin is critical to the leukemogenic activity of the MLL fusion oncoproteins. Selective targeting of the menin-MLL interaction could provide an attractive therapeutic approach to develop novel drugs for MLL-related leukemias. Small molecules blocking the menin-MLL interaction should reverse the oncogenic potential of MLL fusion proteins. We have developed and optimized a fluorescence polarization-based assay for the identification of Menin-MLL inhibitors. The assay was run employing two different MLL-derived peptides. The present assay uses a 12 amino acid peptide labeled with fluorescein at its N-terminus. This peptide consists of the menin high affinity binding motif from MLL and is potently bound by menin. Another peptide with a mutated sequence, labeled with Texas Red, was used in parallel as a less stringent screen for inhibitors.
The Menin protein, the MLL-wild type (w.t.) derived peptide (N-terminal 12 amino acids), the MLL-derived peptide labeled with Texas Red and the MLL-w.t. peptide labeled with Fluorescein were kindly supplied by laboratory of Dr. Jolanta Grembecka, University of Virginia. All protein and peptide solutions were stored in single use aliquots at -80C. The Eu3+ Cyrptate-conjugated mouse monoclonal antibody anti-6 Histidine (Eu3+-AB) and the Streptavidin-XL665 conjugate (XL665) were purchased from Cisbio International (Bedford, MA). All antibody and XL665 conjugate solution stocks were stored in single use aliquots at -20C. The Buffer components for all assays were purchased from Sigma-Aldrich (St. Louis, MO) and Invitrogen (Carlsbad, CA). FP Assay Reagents: 1. FP reaction buffer: 50 mM Tris-HCl pH 7.5, 50 mM NaCl, 1mM DTT. Before use, 0.05% BSA is added. 2. Menin protein, MLL-w.t. labeled with fluorescein, MLL-mutant peptide labeled with texas red. Stored in singe use aliquots at -80C. 3. MLL-w.t. unlabeled peptide as positive control: 10 uM final in FP buffer. FP Assay Procedure: 1. Prepare Menin at 200 nM, MLL-w.t.-fluorescein at 25 nM, and MLL-mutant-texas red at 50 nM mixture in FP buffer. 2. Prepare Menin at 200 nM, MLL-w.t.-fluorescein at 25 nM, MLL-mutant-texas red at 50 nM, and 10 uM MLL-w.t. unlabeled mixture in FP buffer. 3. Prepare MLL-w.t.-fluorescein at 25 nM and MLL-mutant-texas red at 50 nM mixture in FP buffer. 3. Dispense 4 ul per well of reagent in step 1 in columns 2, 4 - 48 in a black 1536 well plate, dispense 4 ul per well of reagents from steps 2 and 3 in columns 1 and 3 respectively. Incubate plate at ambient for 15 minutes. 4. Transfer 23 nl per well of compound to plate and incubate at ambient for 1 hr. 5. Read fluorescence polarization for each label using the PerkinElmer Envision. Envision protocol for fluorescein: FITC FP Dual Enh Mirror, Excitation filter 480, Emission filter (1) P-pol 535, Emission filter (2) S-pol 535 Envision protocol for texas red: FP Dual Enh Mirror, Excitation filter 555, Emission filter (1) P-pol 632, Emission filter (2) S-pol 632
(Quantitative high-throughput screening tests each substance at several concentrations.)
For `CC(C)(C)c1ccc(Cn2nnc3c(=O)[nH]c(C4CCCN(C(=O)c5ccco5)C4)nc32)cc1` (centres undefined), the FP activity change result was “inactive”.
As for `C/C=C/C=N/NC(=O)c1ccncc1`, the FP activity change entry is “inactive”.
For the molecule `CCC(=O)Nc1nc(C)c(C(=O)Nc2cccc(Cl)c2)s1`, the FP activity change entry was “inactive”.
Consider `COC(=O)c1ccc(CN2C(=O)NC(c3ccccc3)(c3ccccc3)C2=O)o1`, for which the FP activity change result was “inactive”.
As for `O=C(Nc1nnc(-c2ccccc2F)s1)c1ccccc1F`, the entry is “inactive”.
For the molecule `S=c1[nH]c(-c2cccs2)cn1-c1ccccc1`, the FP activity change result is “inactive”.
`Cc1ccc(-c2csc(N3CCN(c4cc5c(cc4Cl)nc(-c4ccncc4)n5CCOCCO)CC3)n2)cc1`: the FP activity change result is “inactive”.
Consider `CCOc1ccc(-n2c(SCC(=O)OC)nc3sc4c(c3c2=O)CCN(C)C4)cc1`, for which the FP activity change result was “inactive”.
On to `COC(=O)c1ccc(Nc2ncnc3sccc23)cc1`, for which the FP activity change entry is “inactive”.
In the case of `Cc1ccc(NC(=O)Nc2cccnc2)cc1`, the FP activity change result is “inactive”.
With `Cc1ccc(N(Cc2ccccc2O)C(=O)c2ccccc2F)cc1`, the FP activity change entry was “inactive”.
As for `Cc1ccccc1NC(=S)NC(=O)Cc1ccc(Cl)cc1`, the FP activity change result is “inactive”.
Regarding `O=C(NCCCO)c1cc2c([nH]c3ccccc32)c(-c2ccc(F)cc2)n1`, the FP activity change entry is “inactive”.
As to `Cc1cc(CNC(=O)C2CCC(=O)N(CCc3ccc(Cl)cc3)C2)no1` (centres undefined), the FP activity change entry is “inactive”.
As to `O=C1CCC([N+](=O)[O-])C(c2ccccc2Br)N1` (centres undefined), the FP activity change entry was “inactive”.
As to `CSc1nnc2ccc(-c3ccc(C)cc3)nn12`, the FP activity change entry is “inactive”.
In the case of `Cc1ccc(C(=O)c2coc3ccc(O)c(CN(C)C)c23)cc1` it was “inactive”; in that of `CC1(C(=O)NCCc2c[nH]c3ccccc23)C=CC2(CCCCC2)N1C(=O)c1ccccc1` (centres undefined), “inactive”; in that of `Cc1ccc(O)c(NC(=O)c2cc(-c3ccco3)on2)c1`, “inactive”.
In the case of `Cc1ccccc1NC(=O)CCOc1ccccc1`, the FP activity change entry is “inactive”.
For the molecule `Cc1ccc(SCC(CC(C)C)N2CCN(CCc3ccccc3)CCC2=O)cc1` (centres undefined), the FP activity change entry was “inactive”.
`NS(=O)(=O)c1ccc(CCNC(=O)c2nc(CS(=O)(=O)c3ccc(Cl)cc3)no2)cc1`: the FP activity change entry was “inactive”.
In the case of `O=C1CCN(Cc2ccccc2)CCN1[C@H](CSc1ccccc1)c1ccccc1` it was “inactive”; in that of `CS(=O)(=O)N(CC(=O)N1CCCCCC1)c1cccc(Cl)c1Cl`, “inactive”.
Consider `COc1ccc(NC(=O)N2CCCC2C(=O)NCc2ccccc2Cl)cc1` (centres undefined), for which the FP activity change entry was “inactive”.
In the case of `O=C(NCCCN1CCOCC1)C1CCCN(S(=O)(=O)N2CCCCC2)C1` (centres undefined) it was “inactive”; in that of `Cc1cc(F)ccc1N1CCC(N2CCN(C)C(CCO)C2)CC1` (centres undefined), “inactive”; in that of `Cc1cccc(C(=O)OC(C)CN2CCCC2)c1` (centres undefined), “inactive”.
Regarding `Cc1cn([C@H]2CC(F)[C@@H](CO)O2)c(=O)[nH]c1=O` (some centres undefined), the FP activity change result is “inactive”.
Turning to `CN1C(=O)CN2CCc3ccccc3C2c2cc(Cl)ccc21` (centres undefined), the FP activity change entry was “inactive”.
On to `C=C1C(=CC=C2CCC[C@@]3(C)[C@@H]2CC[C@H]3[C@H](C)CCCC(C)C)C[C@@H](O)C[C@@H]1O`, for which the FP activity change entry is “inactive”.
Take `COc1ccc(NC2CCCN(C(=O)c3ccncc3)C2)cc1` (centres undefined): the FP activity change entry was “inactive”.
Take `COc1cccc(OCc2cc(C(=O)N3CCN(C(=O)c4ccco4)CC3)no2)c1`: the FP activity change result was “inactive”.
As for `Cc1ccc(-c2nc(-c3ccncc3)no2)c(C)c1`, the FP activity change entry is “inactive”.
As for `CN(Cc1ccccc1)C(=O)c1ccc(COc2ccccc2)cc1`, the entry is “inactive”; as for `COc1cccc(NC(=O)C2C(c3ccccc3)C2(Cl)Cl)c1` (centres undefined), “inactive”.
For `CN(CCO)c1ccc(/C=N/Nc2nncc3ccccc23)cc1`, the FP activity change result is “inactive”.
For the molecule `CC(C)c1ccc(NC(=O)Cn2ncc3ccccc32)cc1`, the FP activity change result was “inactive”.
As for `COc1ccc(-c2n[nH]c(C)c2-c2ccccc2OC)c(O)c1`, the entry is “inactive”.
On to `CN(CCc1ccccc1)c1ccc([N+](=O)[O-])cn1`, for which the FP activity change result is “inactive”.
With `CC(C)(C)OC(=O)NC(Cc1ccccc1)C(=O)NC(CSC1CCCCO1)C(=O)NN` (centres undefined), the FP activity change result is “inactive”.
In the case of `CN(CC(=O)Nc1ccc(Cl)cc1)C(=O)CNC(=O)c1ccc2ccccc2c1` it was “inactive”; in that of `O=C(CCN1CCCO1)N1CCCC(N2CCN(c3cccc(C(F)(F)F)c3)CC2)C1` (centres undefined), “inactive”.
Regarding `C/C(=N\NC(=O)c1ccoc1C)c1ccccc1O`, the FP activity change entry is “inactive”.
For `CC(=O)Nc1ccc(NC(=O)CC2CCCC2)cc1`, the FP activity change result was “inactive”.
Regarding `COc1cccc2cc(C(N)=O)/c(=N\NC(=O)c3ccccc3)oc12`, the FP activity change entry was “inactive”.
With `COc1ccc(OC)c(/C(C)=N\NC(=O)c2cc3cc(Cl)ccc3n2C)c1`, the FP activity change result was “inactive”.
`CCCC[C@]12Cc3cc(OC)c(OC)cc3C(O1)C1=C(CC3(CCCCC3)OC1=O)O2`: the FP activity change is 0.345% [at 11.7 µM] (inactive).
As to `O=C(COc1ccc(S(=O)(=O)Nc2cccc(C(F)(F)F)c2)cc1)N1CCOCC1`, the FP activity change entry is “inactive”.
For the molecule `O=C(CSc1nnnn1C1CCCC1)N1CCCCC1`, the FP activity change entry is “inactive”.
As for `C[C@@H]1CC[C@@]2(OC1)O[C@H]1C[C@H]3[C@@H]4CC=C5C[C@@H](O)[C@H](O)C[C@]5(C)C4CC[C@]3(C)[C@H]1[C@@H]2C` (some centres undefined), the FP activity change result was “inactive”.
`COc1c(O)c2c(=O)cc(OC)c3c4c(OC)cc(=O)c5c(O)c(OC)c6c(c(c1C[C@@](C)(O)[C@H]6C(C)=O)c23)c54`: the FP activity change result is “inactive”.
`COCCNc1cc(-c2ccccc2)nc2cc(-c3cccc(F)c3)nn12`: the FP activity change result was “inactive”.
In the case of `COc1ccc(OC)c(NC(=O)CN(C)CCOc2ccc(Br)cc2)c1` it was “inactive”; in that of `CC(C)(c1ccccc1)c1ccc(OCCN2CCCC2)cc1`, “inactive”.
As for `CCN(CC)c1ccc(/C=N/NC(=O)CNC(=O)c2cccs2)cc1`, the entry is “inactive”.
As for `O=C(Cc1cccs1)NCc1cccc(C(F)(F)F)c1`, the entry is “inactive”; as for `Cc1cc(S(=O)(=O)NCc2ccccn2)c(Cl)cc1Cl`, “inactive”; as for `COc1ccccc1CNS(=O)(=O)c1ccc2c(c1)NC(=O)CS2`, “inactive”.
Take `COc1ccc(CNS(=O)(=O)c2ccc(NC(=O)N3CCCCC3)cc2)cc1`: the FP activity change entry is “inactive”.
On to `Oc1ccc(-c2cccc(-c3ccc(O)cc3)c2)cc1`, for which the FP activity change result is “inactive”.
Consider `CCCn1c(=O)c(C(=O)Nc2cc(C)ccn2)c(O)c2ccccc21`, for which the FP activity change entry was “inactive”.
Take `Cc1cccc(C)c1NC(=O)NC1=CCCN1C`: the FP activity change entry was “inactive”.
Regarding `O=C(Nc1ccc(F)cc1)c1ccc(S(=O)(=O)NCc2cccnc2)cc1`, the FP activity change result is “inactive”.
As to `CC(C)NC(=O)COCc1cc(-c2ccc3c(c2)OCO3)on1`, the FP activity change entry is “inactive”.
With `COc1ccc(/C=N/Nc2nc(-c3ccc(C)cc3)c(C#N)c(=O)[nH]2)cc1`, the FP activity change result is “inactive”.
On to `COc1ccc(NCCc2ccccn2)cc1`, for which the FP activity change entry is “inactive”.
For the molecule `COc1cc(Cl)ccc1OCc1cc(C(=O)N(C)CCc2c(C)n[nH]c2C)no1`, the FP activity change entry was “inactive”.
In the case of `CCCCn1c(-c2cccc(C)c2)nc2cc3[nH]c(=O)c(C(C)C)nc3cc21`, the FP activity change result was “inactive”.
